The text below walks through data of ChEMBL document CHEMBL1961873, “Compounds: GSK PKIS; Assays: Nanosyn kinase panel” (2012).

For assay [1], the target named is Tyrosine-protein kinase CSK (Homo sapiens) (UniProt P41240). As to conditions: at 1 µM.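 Also: each value is an averaged inhibition reading.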
The target in assay [2] is T1, Discoidin domain-containing receptor 2 (Homo sapiens) (UniProt Q16832).
T1 sequence (whole entry): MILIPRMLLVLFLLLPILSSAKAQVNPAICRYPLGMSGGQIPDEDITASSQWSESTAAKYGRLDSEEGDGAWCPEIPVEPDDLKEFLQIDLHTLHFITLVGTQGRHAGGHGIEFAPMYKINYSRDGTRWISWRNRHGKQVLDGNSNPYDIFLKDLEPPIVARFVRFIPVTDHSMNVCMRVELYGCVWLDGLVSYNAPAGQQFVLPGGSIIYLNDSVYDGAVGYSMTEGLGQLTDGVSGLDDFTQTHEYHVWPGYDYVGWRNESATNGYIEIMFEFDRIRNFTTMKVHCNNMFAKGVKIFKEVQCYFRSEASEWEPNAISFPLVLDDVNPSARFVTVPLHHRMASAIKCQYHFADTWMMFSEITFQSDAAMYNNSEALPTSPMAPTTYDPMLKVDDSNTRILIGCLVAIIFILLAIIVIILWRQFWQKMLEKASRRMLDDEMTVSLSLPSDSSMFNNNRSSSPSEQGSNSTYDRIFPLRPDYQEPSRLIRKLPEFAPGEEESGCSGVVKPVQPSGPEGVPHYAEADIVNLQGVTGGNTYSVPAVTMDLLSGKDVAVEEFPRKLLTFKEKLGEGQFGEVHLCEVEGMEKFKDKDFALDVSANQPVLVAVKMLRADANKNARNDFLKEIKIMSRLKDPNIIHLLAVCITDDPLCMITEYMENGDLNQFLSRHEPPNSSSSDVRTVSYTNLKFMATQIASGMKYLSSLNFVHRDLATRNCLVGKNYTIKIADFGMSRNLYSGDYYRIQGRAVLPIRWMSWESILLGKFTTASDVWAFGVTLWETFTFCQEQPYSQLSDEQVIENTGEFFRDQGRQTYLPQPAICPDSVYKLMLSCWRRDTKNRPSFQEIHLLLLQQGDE
As to conditions: at 0.1 µM.

Assay [3] has as its target T1, Discoidin domain-containing receptor 2 (Homo sapiens). As to conditions: at 1 µM.
The target of assay [4] is Epidermal growth factor receptor (Homo sapiens) (UniProt P00533). As to conditions: at 0.1 µM.
The target is the same in assay [5]. As to conditions: at 1 µM.
The subject of assay [6] is Epidermal growth factor receptor (Homo sapiens), P00533 [L858R]. As to conditions: at 0.1 µM.
Assay [7] has the same test system. As to conditions: at 1 µM.
Assay [8] concerns Epidermal growth factor receptor (Homo sapiens), P00533 [L861Q]. As to conditions: at 0.1 µM.
For assay [9] the test system is unchanged. As to conditions: at 1 µM.
The subject of assay [10] is Epidermal growth factor receptor (Homo sapiens), P00533 [T790M]. As to conditions: at 0.1 µM.
For assay [11] the test system is unchanged. As to conditions: at 1 µM.
For assay [12], the system named is Epidermal growth factor receptor (Homo sapiens), P00533 [L858R,T790M]. As to conditions: at 0.1 µM.
The test system is the same in assay [13]. As to conditions: at 1 µM.
The target of assay [14] is Ephrin type-A receptor 2 (Homo sapiens) (UniProt P29317). As to conditions: at 0.1 µM.
For assay [15] the target is unchanged. As to conditions: at 1 µM.
Assay [16] has as its target T2, Ephrin type-A receptor 3 (Homo sapiens) (UniProt P29320).
T2 sequence (whole entry): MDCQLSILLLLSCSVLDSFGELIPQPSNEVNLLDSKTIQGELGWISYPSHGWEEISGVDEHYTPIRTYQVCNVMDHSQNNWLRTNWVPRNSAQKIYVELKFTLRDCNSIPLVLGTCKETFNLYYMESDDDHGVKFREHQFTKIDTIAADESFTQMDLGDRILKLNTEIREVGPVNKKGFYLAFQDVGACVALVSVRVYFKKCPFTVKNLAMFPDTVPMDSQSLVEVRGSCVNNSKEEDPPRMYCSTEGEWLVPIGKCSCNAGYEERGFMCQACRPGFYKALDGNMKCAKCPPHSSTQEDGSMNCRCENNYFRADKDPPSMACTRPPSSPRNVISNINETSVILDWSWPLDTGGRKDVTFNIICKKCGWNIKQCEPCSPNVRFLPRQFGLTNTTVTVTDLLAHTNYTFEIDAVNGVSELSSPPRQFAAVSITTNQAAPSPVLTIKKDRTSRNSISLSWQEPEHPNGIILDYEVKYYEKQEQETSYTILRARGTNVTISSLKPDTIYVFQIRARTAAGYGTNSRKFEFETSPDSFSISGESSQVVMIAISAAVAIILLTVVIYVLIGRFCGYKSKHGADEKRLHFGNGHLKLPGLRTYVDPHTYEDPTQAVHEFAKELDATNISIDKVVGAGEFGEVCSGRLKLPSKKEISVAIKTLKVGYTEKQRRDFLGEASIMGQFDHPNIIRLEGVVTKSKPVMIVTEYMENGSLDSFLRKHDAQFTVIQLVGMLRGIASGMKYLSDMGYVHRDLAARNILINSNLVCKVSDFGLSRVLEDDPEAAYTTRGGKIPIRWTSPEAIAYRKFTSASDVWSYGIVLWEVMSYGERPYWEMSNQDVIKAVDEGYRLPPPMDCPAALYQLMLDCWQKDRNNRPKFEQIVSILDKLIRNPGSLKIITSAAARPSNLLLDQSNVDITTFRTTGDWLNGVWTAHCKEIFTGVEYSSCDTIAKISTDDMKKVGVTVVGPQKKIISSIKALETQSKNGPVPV
As to conditions: at 0.1 µM.

The target in assay [17] is T2, Ephrin type-A receptor 3 (Homo sapiens). As to conditions: at 1 µM.
Assay [18] concerns the target Ephrin type-A receptor 4 (Homo sapiens) (UniProt P54764). As to conditions: at 0.1 µM.
Assay [19] has the same target. As to conditions: at 1 µM.
The target of assay [20] is T3, Ephrin type-B receptor 2 (Homo sapiens) (UniProt P29323).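 Also: reported as mean inhibition of EPHB2, from the GSK PKIS dataset.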
T3 sequence (whole entry): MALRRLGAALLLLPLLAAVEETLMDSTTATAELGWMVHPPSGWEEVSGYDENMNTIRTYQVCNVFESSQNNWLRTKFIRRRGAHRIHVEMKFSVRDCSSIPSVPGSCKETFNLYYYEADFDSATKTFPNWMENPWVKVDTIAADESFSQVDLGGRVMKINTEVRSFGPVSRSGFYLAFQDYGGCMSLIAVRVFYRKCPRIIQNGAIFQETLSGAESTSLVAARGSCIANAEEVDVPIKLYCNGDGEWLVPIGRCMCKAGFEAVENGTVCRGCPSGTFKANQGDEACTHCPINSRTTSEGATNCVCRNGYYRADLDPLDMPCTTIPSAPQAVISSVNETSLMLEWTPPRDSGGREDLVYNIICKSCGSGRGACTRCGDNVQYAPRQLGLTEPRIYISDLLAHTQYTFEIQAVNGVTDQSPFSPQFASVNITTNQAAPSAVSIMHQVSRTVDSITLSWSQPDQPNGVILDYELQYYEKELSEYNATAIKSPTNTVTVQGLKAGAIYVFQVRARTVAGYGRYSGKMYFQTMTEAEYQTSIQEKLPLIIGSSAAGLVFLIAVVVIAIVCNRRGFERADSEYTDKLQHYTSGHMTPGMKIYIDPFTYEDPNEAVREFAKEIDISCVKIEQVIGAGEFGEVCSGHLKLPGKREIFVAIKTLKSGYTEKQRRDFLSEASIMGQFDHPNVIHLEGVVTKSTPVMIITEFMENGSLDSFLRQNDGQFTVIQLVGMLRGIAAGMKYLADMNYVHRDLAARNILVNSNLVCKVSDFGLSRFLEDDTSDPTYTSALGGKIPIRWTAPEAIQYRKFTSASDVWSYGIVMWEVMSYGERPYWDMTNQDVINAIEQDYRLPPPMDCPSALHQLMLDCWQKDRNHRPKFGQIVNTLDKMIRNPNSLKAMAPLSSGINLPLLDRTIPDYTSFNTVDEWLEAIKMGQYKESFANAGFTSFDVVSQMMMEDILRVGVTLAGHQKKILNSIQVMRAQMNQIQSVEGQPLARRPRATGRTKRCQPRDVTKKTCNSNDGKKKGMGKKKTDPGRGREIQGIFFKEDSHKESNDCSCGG
As to conditions: at 0.1 µM.

What is called inhibition is the relative decrease from the control value, in per cent.

Sequence of Epidermal growth factor receptor (Homo sapiens), P00533 [L858R] (P00533 whole entry L858R): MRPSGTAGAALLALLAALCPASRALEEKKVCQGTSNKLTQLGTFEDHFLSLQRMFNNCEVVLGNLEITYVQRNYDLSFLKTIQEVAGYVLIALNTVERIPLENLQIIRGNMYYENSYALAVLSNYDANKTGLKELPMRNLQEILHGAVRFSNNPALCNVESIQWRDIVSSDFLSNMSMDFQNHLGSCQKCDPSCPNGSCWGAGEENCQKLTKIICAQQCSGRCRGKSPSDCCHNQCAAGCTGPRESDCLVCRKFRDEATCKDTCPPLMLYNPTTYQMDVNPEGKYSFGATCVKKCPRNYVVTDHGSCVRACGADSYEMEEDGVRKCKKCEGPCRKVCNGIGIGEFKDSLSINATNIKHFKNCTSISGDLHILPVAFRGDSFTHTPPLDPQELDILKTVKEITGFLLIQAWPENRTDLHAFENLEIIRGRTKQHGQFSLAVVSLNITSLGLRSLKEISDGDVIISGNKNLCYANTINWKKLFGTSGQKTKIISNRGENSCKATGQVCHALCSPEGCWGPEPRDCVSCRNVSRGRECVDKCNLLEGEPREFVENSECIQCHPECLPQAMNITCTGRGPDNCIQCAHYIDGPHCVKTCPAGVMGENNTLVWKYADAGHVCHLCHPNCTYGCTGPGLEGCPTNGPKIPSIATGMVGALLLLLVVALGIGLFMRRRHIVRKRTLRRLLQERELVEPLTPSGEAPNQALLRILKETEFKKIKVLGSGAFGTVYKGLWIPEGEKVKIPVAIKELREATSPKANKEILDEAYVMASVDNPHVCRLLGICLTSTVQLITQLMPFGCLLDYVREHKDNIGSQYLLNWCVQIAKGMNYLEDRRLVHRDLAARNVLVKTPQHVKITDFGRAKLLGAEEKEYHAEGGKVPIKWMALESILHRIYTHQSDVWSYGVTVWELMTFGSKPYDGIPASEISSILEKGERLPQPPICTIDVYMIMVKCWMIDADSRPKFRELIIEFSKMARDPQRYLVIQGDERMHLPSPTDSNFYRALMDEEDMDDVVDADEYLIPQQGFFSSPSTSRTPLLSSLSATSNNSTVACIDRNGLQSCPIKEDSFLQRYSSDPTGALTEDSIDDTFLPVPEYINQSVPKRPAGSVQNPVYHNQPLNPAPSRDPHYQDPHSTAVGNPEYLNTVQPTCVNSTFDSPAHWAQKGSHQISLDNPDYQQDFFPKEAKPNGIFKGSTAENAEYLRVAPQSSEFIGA
Sequence of Epidermal growth factor receptor (Homo sapiens), P00533 [L858R,T790M] (P00533 whole entry T790M/L858R, looked up): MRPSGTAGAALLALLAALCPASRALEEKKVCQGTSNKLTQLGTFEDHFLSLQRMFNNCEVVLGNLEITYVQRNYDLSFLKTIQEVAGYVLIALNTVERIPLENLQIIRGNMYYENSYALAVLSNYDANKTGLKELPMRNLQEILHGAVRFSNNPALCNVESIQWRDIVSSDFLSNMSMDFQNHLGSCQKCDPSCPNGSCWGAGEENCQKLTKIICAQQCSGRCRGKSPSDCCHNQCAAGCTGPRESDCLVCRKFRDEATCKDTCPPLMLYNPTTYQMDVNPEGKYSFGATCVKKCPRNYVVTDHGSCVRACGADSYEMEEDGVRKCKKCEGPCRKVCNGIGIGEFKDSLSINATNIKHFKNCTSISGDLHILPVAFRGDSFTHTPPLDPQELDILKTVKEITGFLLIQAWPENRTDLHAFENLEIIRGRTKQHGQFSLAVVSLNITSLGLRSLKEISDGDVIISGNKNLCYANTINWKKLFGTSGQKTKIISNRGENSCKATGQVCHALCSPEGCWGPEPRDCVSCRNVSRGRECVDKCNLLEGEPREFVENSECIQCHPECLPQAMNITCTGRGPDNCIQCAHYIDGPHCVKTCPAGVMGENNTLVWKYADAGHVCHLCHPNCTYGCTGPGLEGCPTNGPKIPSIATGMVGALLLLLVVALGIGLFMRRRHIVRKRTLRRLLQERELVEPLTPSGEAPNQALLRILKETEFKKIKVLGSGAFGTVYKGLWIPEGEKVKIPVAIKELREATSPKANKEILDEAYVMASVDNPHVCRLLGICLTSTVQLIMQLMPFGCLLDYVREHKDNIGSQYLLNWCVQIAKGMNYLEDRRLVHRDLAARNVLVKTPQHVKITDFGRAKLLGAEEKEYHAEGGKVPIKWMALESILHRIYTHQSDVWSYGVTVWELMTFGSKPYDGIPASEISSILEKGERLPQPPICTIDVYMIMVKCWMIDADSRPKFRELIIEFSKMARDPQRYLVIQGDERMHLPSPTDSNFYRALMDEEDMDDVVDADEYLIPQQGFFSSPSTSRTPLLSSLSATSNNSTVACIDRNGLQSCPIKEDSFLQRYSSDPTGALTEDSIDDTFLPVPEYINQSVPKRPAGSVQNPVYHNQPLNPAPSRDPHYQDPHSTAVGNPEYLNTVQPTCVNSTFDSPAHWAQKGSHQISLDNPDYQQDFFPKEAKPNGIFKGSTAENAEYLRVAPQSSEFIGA
Sequence of Epidermal growth factor receptor (Homo sapiens), P00533 [L861Q] (P00533 whole entry L861Q): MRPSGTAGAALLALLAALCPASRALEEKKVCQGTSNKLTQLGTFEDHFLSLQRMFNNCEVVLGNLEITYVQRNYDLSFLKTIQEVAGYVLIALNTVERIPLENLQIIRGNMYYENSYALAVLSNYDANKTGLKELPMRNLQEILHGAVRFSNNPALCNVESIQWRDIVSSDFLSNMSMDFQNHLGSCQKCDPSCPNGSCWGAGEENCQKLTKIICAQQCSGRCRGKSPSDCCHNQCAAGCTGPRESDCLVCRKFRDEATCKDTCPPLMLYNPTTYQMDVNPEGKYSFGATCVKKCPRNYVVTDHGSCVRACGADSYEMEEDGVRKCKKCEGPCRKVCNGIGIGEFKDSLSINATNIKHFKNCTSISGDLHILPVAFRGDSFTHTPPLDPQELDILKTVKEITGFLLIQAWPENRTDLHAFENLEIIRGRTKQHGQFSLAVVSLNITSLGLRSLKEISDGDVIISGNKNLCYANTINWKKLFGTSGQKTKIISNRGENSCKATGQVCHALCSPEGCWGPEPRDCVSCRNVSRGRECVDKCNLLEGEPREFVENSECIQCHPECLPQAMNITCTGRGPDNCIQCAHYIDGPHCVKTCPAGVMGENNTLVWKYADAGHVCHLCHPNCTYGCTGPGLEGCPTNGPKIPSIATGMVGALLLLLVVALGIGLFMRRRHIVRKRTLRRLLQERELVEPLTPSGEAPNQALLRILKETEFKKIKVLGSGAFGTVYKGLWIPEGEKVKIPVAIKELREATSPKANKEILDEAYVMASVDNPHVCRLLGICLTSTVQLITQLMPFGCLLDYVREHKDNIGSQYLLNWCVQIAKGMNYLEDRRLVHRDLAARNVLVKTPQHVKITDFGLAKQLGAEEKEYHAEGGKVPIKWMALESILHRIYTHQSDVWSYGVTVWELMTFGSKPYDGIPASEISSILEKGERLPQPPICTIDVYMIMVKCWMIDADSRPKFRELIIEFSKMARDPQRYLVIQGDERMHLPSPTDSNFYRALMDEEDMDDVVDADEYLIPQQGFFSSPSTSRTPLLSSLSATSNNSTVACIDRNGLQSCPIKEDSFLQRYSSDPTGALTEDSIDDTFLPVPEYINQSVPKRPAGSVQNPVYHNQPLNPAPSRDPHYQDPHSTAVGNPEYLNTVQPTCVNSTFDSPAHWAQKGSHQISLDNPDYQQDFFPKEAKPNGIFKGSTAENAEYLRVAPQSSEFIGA
Sequence of Epidermal growth factor receptor (Homo sapiens) (P00533 whole entry): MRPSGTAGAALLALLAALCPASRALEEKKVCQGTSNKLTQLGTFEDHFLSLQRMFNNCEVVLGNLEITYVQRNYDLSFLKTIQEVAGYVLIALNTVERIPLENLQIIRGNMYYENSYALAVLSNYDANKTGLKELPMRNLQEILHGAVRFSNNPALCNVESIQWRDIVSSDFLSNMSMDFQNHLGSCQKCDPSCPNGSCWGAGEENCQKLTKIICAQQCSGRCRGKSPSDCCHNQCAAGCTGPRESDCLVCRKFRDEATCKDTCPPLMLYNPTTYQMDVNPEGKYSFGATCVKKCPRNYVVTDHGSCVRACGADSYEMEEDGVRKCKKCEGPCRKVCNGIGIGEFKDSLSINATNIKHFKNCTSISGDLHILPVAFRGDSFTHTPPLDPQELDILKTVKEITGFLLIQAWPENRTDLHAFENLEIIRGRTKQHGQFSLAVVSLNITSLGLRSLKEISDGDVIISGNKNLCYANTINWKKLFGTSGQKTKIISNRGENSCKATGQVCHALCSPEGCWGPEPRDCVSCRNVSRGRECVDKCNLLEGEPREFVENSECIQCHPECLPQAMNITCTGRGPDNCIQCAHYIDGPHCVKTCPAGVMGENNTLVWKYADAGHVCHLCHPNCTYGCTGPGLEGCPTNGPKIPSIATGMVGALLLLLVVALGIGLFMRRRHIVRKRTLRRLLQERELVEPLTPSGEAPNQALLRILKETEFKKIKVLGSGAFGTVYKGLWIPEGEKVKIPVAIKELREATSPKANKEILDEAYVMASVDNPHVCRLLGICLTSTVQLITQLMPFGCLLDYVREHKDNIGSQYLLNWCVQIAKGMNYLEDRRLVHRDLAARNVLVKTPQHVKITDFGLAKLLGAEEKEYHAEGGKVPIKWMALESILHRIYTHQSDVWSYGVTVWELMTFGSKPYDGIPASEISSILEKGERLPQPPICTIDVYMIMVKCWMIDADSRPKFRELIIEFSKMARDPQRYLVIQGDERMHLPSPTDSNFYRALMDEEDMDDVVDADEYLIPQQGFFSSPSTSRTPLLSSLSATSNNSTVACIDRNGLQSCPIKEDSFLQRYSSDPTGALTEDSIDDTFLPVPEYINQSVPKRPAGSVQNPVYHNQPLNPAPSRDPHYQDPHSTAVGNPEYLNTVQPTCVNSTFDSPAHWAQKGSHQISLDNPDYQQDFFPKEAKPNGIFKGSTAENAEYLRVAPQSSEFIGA

`CS(=O)(=O)CCNCc1ccc(-c2ccc3ncnc(Nc4ccc(OCc5ccccc5)c(Cl)c4)c3c2)o1`: the inhibition was 5.6% in assay [1]; 3.48% in assay [2]; 9.08% in assay [3]; 82.5% in assay [4]; 85.6% in assay [5]; 61.7% in assay [6]. In addition, the inhibition was 93.6% in [7]; 52.9% in [8]; 87.6% in assay [9]; 2.68% in assay [10]; 17.8% in assay [11]; -1.01% in [12]. Further, the inhibition in assay [13] is 2.45%; in assay [14] it was -2.92%; in assay [15], -2.31%; in [16], -2.51%; in assay [17], 1.66%; in assay [18], 1.26%. The inhibition in assay [19] turned out to be 9.95%; in assay [20] it was 5.36%.

Turning to `COc1ccc(-c2coc3ncnc(N)c23)cc1`, the inhibition was 0.88% in assay [1]; 2.79% in assay [2]; 2.69% in [3]; -0.38% in assay [4]; 2.37% in assay [5]; 1.46% in [6]. The inhibition in [7] is 1.48%; in assay [8], 1.51%; in assay [9], -0.75%; in assay [10] it was 1.2%; in assay [11], -0.41%; in [12] it was 3.68%. In addition, the inhibition in assay [13] was determined as 1.07%; in assay [14] it was 1.21%; in assay [15], 1.62%; in assay [16], 2.58%; in [17] it was 3.4%; in assay [18], 7.51%. The inhibition in assay [19] came to 3.15%; in assay [20], 4.53%.

With `c1cnn2ncc(-c3ccnc(Nc4ccc5c(c4)OCCO5)n3)c2c1`, the inhibition in [1] amounted to 14.9%; in [2] it was 2.85%; in assay [3], 2.07%; in [4] it was 1.88%; in assay [5], 4.28%; in assay [6] it was 3.09%. Moreover, the inhibition in [7] turned out to be 11%; in assay [8], 3.71%; in assay [9], 5.7%; in assay [10], 2.81%; in assay [11], 2.42%; in [12] it was 2.19%. Besides, the inhibition was found to be 7.05% in assay [13]; 2.91% in [14]; 5.71% in assay [15]; 7.54% in [16]; 5.48% in [17]; 12% in assay [18]. Also, the inhibition in [19] came out at 28.2%; in assay [20], 12.1%.

On to `Cc1cccc(-c2n[nH]cc2-c2ccc3ncccc3n2)n1`, for which the inhibition in assay [1] was 0.97%; in assay [2], 0.57%; in assay [3], 0.86%; in assay [4], -0.16%; in [5], 0.24%; in assay [6], -0.08%. Besides, the inhibition in assay [7] is -1.71%; in [8] it was -1.59%; in assay [9] it was -1.42%; in assay [10] it was -0.88%; in assay [11], -0.3%; in assay [12] it was -1.54%. Besides, the inhibition was -0.13% in [13]; -2.12% in [14]; -2.51% in assay [15]; 0.6% in [16]; 3.6% in [17]; 3.45% in assay [18]. Further, the inhibition was found to be 4.46% in assay [19] and 1.55% in assay [20].

As for `NCc1ccc(-c2nc(-c3ccc(Cl)c(O)c3)c(-c3ccncc3)[nH]2)cc1`, the inhibition in assay [1] turned out to be 7.83%; in assay [2] it was 0.6%; in assay [3], 9.1%; in assay [4] it was 4.77%; in assay [5] it was 21.8%; in assay [6], 1.78%. For the same compound, the inhibition in assay [7] was 31.9%; in assay [8], 1.15%; in assay [9], 13.5%; in assay [10], -0.03%; in assay [11] it was 0.46%; in assay [12], 0.24%. The inhibition was determined as 5.04% in assay [13]; 2.14% in assay [14]; 8.19% in assay [15]; 3.13% in [16]; 2.67% in assay [17]; 4.74% in assay [18]. Besides, the inhibition in assay [19] is 21.9%; in assay [20] it was -0.39%.

For the compound `CC1=C(C(=O)Nc2ccc3[nH]ncc3c2)C(c2ccc3ccccc3c2)CC(=O)N1` (stereo not given), the inhibition in assay [1] was found to be 8.49%; in [2], 1.3%; in assay [3], 0.24%; in assay [4], 1.29%; in [5], 5.76%; in [6], 3.81%. Also, the inhibition stood at 6.61% in assay [7]; 2.89% in [8]; 1.33% in [9]; 1.06% in [10]; 3.65% in assay [11]; 4.92% in assay [12]. The inhibition in assay [13] was 23.5%; in assay [14] it was -0.93%; in [15], 0.37%; in assay [16], 3.77%; in assay [17] it was 6.3%; in [18], 6.86%. In addition, the inhibition in assay [19] amounted to 10.2%; in assay [20], 7.74%.
